# Measured values taken from PubChem BioAssay (NCATS).
# Records with an inconclusive call do not appear. A call without a number means that no potency is given here. Calls of active or inactive are those of the source. Calls come from the whole dose curve.
# Experiment: Primary qHTS for inhibitors of SARS-S pseudo-typed particle cell entry (AID 1479145); note: nearly all actives have a fitted effect of over 45% in size
# Details: SARS-S pseudotyped particle cell entry, luciferase reporter; series mostly up to 57.1 µM
# Potency is the fitted concentration of half-maximal effect.
row,SMILES,Potency
1,CCCCOC(=O)c1ccc(N)cc1,inactive
2,CCCCC(CC)COC(=O)c1ccccc1O (stereo not drawn),inactive
3,CCOc1cc(CC(=O)N[C@@H](CC(C)C)c2ccccc2N2CCCCC2)ccc1C(=O)O,inactive
4,CN(C)C(=O)COC(=O)Cc1ccc(OC(=O)c2ccc(N=C(N)N)cc2)cc1,inactive
5,C[C@](O)(CS(=O)(=O)c1ccc(F)cc1)C(=O)Nc1ccc(C#N)c(C(F)(F)F)c1,inactive
6,CC(=O)NC[C@H]1CN(c2ccc(N3CCOCC3)c(F)c2)C(=O)O1,inactive
7,COC(=O)c1cc(Cl)ccc1NS(=O)(=O)C(F)(F)F,inactive
8,c1ccc2sc(SSc3nc4ccccc4s3)nc2c1,inactive
9,CC(C)COC(=O)c1ccc(N)cc1,inactive
10,CCOC(=O)Oc1ccc(CCNC(=O)[C@H](CCSC)NC(C)=O)cc1OC(=O)OCC,inactive
11,CC(=O)Nc1ccc(C(=O)O)cc1,inactive
12,O=P(O)(O)C(O)(Cn1ccnc1)P(=O)(O)O,inactive
13,CC(=O)N=c1sc(S(N)(=O)=O)nn1C,inactive
14,CCCCCCCCCCCCCCCC(=O)OC(C)C,inactive
15,CCCC(=O)O[C@]1(C(=O)CO)CC[C@H]2[C@@H]3CCC4=CC(=O)CC[C@]4(C)[C@H]3[C@@H](O)C[C@@]21C,inactive
16,CCCC(=O)O[C@]1(C(=O)COC(=O)CC)CC[C@H]2[C@@H]3CCC4=CC(=O)CC[C@]4(C)[C@H]3[C@@H](O)C[C@@]21C,inactive
17,Nc1nc(Cl)nc2c1ncn2[C@@H]1O[C@H](CO)[C@@H](O)[C@@H]1F,20 µM (active)
18,CCCc1nc(C(C)(C)O)c(C(=O)OCc2oc(=O)oc2C)n1Cc1ccc(-c2ccccc2-c2nn[nH]n2)cc1,inactive
19,Cc1ccc(C(=O)C(=O)O)cc1C,inactive

row,SMILES,Potency
1,Nc1nc2[nH]cc(CCc3ccc(C(=O)N[C@@H](CCC(=O)O)C(=O)O)cc3)c2c(=O)[nH]1,inactive
2,O=C(COCCOCCOCC(=O)Nc1c(I)cc(I)c(C(=O)O)c1I)Nc1c(I)cc(I)c(C(=O)O)c1I,inactive
3,CC(C)(C)NCC(O)COc1cccc2c1C[C@H](O)[C@H](O)C2 (stereo partly drawn),inactive
4,CN[C@@H]1[C@H](O)[C@H](NC)[C@H]2O[C@@]3(O)C(=O)C[C@@H](C)O[C@H]3O[C@@H]2[C@H]1O,inactive
5,C#CCN[C@@H]1CCc2ccccc21,inactive
6,CO[C@@H]1[C@@H](OC(N)=O)[C@@H](O)[C@H](Oc2ccc3c(O)c(NC(=O)c4ccc(O)c(CC=C(C)C)c4)c(=O)oc3c2C)OC1(C)C,inactive
7,C/C(=N\O)[C@@H](C)NCC(C)(C)CN[C@H](C)/C(C)=N/O,inactive
8,CC(=O)CC(c1ccc([N+](=O)[O-])cc1)c1c(O)c2ccccc2oc1=O (stereo not drawn),inactive
9,C[N+](C)(C)CCOC(N)=O,inactive
10,CCn1cc(C(=O)O)c(=O)c2cc(F)c(N3CCNC(C)C3)c(F)c21 (stereo not drawn),inactive
11,CC[N+](C)(CC)CCOC(=O)C1c2ccccc2Oc2ccccc21,inactive
12,C/C(=C(\CCO)SS/C(CCO)=C(\C)N(C=O)Cc1cnc(C)nc1N)N(C=O)Cc1cnc(C)nc1N,inactive
13,CN1[C@@H]2CC(OC(=O)[C@H](CO)c3ccccc3)C[C@H]1[C@@H]1O[C@@H]12 (stereo partly drawn),inactive
14,O=C(O)Cc1cccc2ccccc12,inactive
15,CCC(=O)c1c(O)cc(O)cc1O,inactive
16,Nc1ccc(S(=O)(=O)c2ccc(N)cc2)cc1,inactive
17,NCCCCCC(=O)O,inactive
18,Nc1ncnc2nc[nH]c12,inactive
19,O=c1oc2ccccc2c(O)c1Cc1c(O)c2ccccc2oc1=O,inactive
